Common to all, as to set-up: species or system human, MV4-11 + K-562 + COLO205 + SK-N-BE2 + OVCAR-8
The test system of assay [1] is EIF2AK1. The note with it: read-out: apparent Kd, n = 1.
The test system of assay [2] is FGFR1. The following applies: read-out: apparent Kd, n = 1.
In assay [3] the test system is MAP3K4. The following applies: read-out: apparent Kd; compound concentrations:100 nM and 1000 nM (sheet 'Samples'); n = 1.
Assay [4] has as its system STK11. The note with it: read-out: apparent Kd, n = 1.
The test system of assay [5] is PRKCA. The following applies: read-out: apparent Kd, compound concentrations: 100 nM and 1000 nM (sheet 'Samples'), n = 1.
The subject of assay [6] is MST1R. The note with it: read-out: apparent Kd, compound concentrations: 100 nM and 1000 nM (sheet 'Samples'), n = 1.
For assay [7], the system named is FECH. The note with it: read-out: apparent Kd, compound concentrations: 100 nM and 1000 nM (sheet 'Samples'), n = 1.
Assay [8] concerns AXL. The following applies: read-out: apparent Kd, n = 1.
For assay [9], the system named is CHEK1. The following applies: read-out: apparent Kd, n = 1.
The subject of assay [10] is NUAK2. The following applies: read-out: apparent Kd, compound concentrations: 100 nM and 1000 nM (sheet 'Samples'), n = 1.
Assay [11] relates to PAK6. The following applies: read-out: apparent Kd, n = 1.
Assay [12] relates to PIP4K2C. The following applies: read-out: apparent Kd, n = 1.
The test system of assay [13] is AKT3. The note with it: read-out: apparent Kd; compound concentrations: 100 nM and 1000 nM (sheet 'Samples'), CATDS: 1.96345458497789E-2; n = 1.
In assay [14] the test system is ATR. The following applies: read-out: apparent Kd; compound concentrations:100 nM and 1000 nM (sheet 'Samples'); n = 1.
Assay [15] relates to MCM5. The note with it: read-out: apparent Kd; compound concentrations:100 nM and 1000 nM (sheet 'Samples'); n = 1.
In assay [16] the test system is RAB5C. The following applies: read-out: apparent Kd; compound concentrations:100 nM and 1000 nM (sheet 'Samples'); n = 1.
Assay [17] relates to MAP3K1. The following applies: read-out: apparent Kd; compound concentrations:100 nM and 1000 nM (sheet 'Samples'); n = 1.
Where [18] appears, read: compound concentrations:100 nM and 1000 nM (sheet 'Samples').

SMILES strings stand for the structures. Where two headings read alike, the source gives them in different places.

For `CCN(CC)CCOc1ccc(Nc2ncc3cc(-c4c(Cl)cccc4Cl)c(=O)n(C)c3n2)cc1` [SB-601273], the potency estimated from few doses in assay [1] (setting [18]) is 802 nM; in assay [2] (setting [18]) it was 388 nM; in assay [3] it was 640 nM.

For the compound `NC(=O)c1cccc(Nc2nccc(Nc3cccc4[nH]ncc34)n2)c1` [GW782612X], the potency estimated from few doses in assay [4] (compound concentrations: 100 nM and 1000 nM (sheet 'Samples'), CATDS: 6.0653418391634698E-2) is 342 nM.

With `Cc1cccc(Nc2nc(NCCN)ncc2C(N)=O)c1` [GSK1292139B], in assay [5] (CATDS: 7.8456539991917998E-2), the potency estimated from few doses was 1100 nM. On to `CS(=O)(=O)CCNCc1ccc(-c2ccc3ncnc(Nc4ccc(OCc5cccc(F)c5)c(C(F)(F)F)c4)c3c2)o1` [GW576484X], for which the potency estimated from few doses in assay [6] (CATDS: 4.8936571303095901E-2) was 2070 nM.

In the case of `COc1cc(Nc2ccnc3cc(-c4ccncc4)ccc23)cc(OC)c1OC.Cl` [GW494610A], the potency estimated from few doses in assay [7] (CATDS: 2.4367792327904599E-2) is 1070 nM; in assay [6] (CATDS: 2.33652063903033E-2), 1280 nM. For `O=C1N=C(NCc2cccs2)SC1Cc1ccc2ncccc2c1` (centres unmarked) [RO4629078-000], the potency estimated from few doses in assay [8] (compound concentrations: 100 nM and 1000 nM (sheet 'Samples'), CATDS: 8.9637378169906395E-3) was 899 nM; in assay [9] (compound concentrations: 100 nM and 1000 nM (sheet 'Samples'), CATDS: 9.1517924527920996E-3) it was 847 nM; in assay [2] (compound concentrations: 100 nM and 1000 nM (sheet 'Samples'), CATDS: 7.8188916788292304E-3) it was 1400 nM; in assay [10] (CATDS: 9.28769092053984E-3) it was 813 nM; in assay [11] (compound concentrations: 100 nM and 1000 nM (sheet 'Samples'), CATDS: 5.6767334452466102E-2), 43.4 nM; in [12] (compound concentrations: 100 nM and 1000 nM (sheet 'Samples'), CATDS: 1.8402634239812199E-2), 201 nM.

With `O=C1N=C(NCCc2cccc(Cl)c2)S/C1=C\c1ccc2ncccc2c1` [RO4509201-000], the potency estimated from few doses in assay [7] (CATDS: 5.2952837559238602E-2) was 2080 nM. As for `Cl.Cl.Cl.c1ccc(Oc2ccc(Nc3ccnc4cc(-c5ccc(CN6CCNCC6)o5)ccc34)cc2)nc1.c1ccc(Oc2ccc(Nc3ccnc4cc(-c5ccc(CN6CCNCC6)o5)ccc34)cc2)nc1` [GW567142A], the potency estimated from few doses in [13] was 1220 nM. `Cc1cccc(-c2cc(-c3c[nH]nc3-c3ccccn3)ccn2)c1` [GW679395X]: the potency estimated from few doses was 784 nM in assay [14] and 2220 nM in [15].

As to `CCn1cc(-c2ccnc3[nH]c(-c4cccc(CN(C)C)c4)cc23)c(-c2ccc(NC(=O)N(C)C)cc2)n1` [GSK1070916], the potency estimated from few doses in assay [8] (setting [18]) was 891 nM; in [16] it was 1430 nM. Take `CS(=O)(=O)Cc1ccc(Nc2nccc(-c3c(-c4cccc(NC(=O)C5CCCCC5)c4)nn4ncccc34)n2)cc1` [GSK350559A]: in [12] (setting [18]), the potency estimated from few doses was 136 nM. Consider `CN1C(=O)c2ccccc2N(C)c2nc(Nc3cnn(C4CCNCC4)c3)ncc21` [XMD-17-51], for which the potency estimated from few doses in assay [10] (CATDS: 1.40993766530741E-2) was 1630 nM. For the compound `COc1ccc(Nc2nccc(N3CCC(NC(=O)Nc4ccc5c(c4)OCO5)C3)n2)cc1` (centres unmarked) [GSK1379745A], the potency estimated from few doses in assay [9] (compound concentrations: 100 nM and 1000 nM (sheet 'Samples'), CATDS: 3.4900444296342099E-2) was 2070 nM. As to `CC(C)c1nc(-c2cccc(NS(=O)(=O)c3ccccc3)c2)c(-c2ccnc(Nc3ccc4c(c3)CN(C)CC4)n2)s1` [GSK1649598A], the potency estimated from few doses in [1] (compound concentrations: 100 nM and 1000 nM (sheet 'Samples'), CATDS: 1.2049138134939999E-2) was 2290 nM. For `Cn1cc(C2=C(c3cn(CCCO)c4ccccc34)C(=O)NC2=O)c2ccccc21` [RO0317377-000], the potency estimated from few doses in assay [5] (CATDS: 0.117489729482602) is 1240 nM. On to `COc1cc2ncn(-c3cc(OCc4cccs4)c(C(N)=O)s3)c2cc1OC` [GSK312948A], for which the values for the potency estimated from few doses in assay [17] and in [16] were 1470 nM and 1450 nM, respectively.

`Cl.Cn1c(=O)c(Cc2ccc(F)cc2F)cc2cnc(NC3CCOCC3)nc21` [RO3308757-001]: in assay [11] (setting [18]), the potency estimated from few doses is 1650 nM.

`Cn1cc(-c2cnc(N)c3c(-c4ccc5c(c4)CCN5C(=O)Cc4ccccc4)csc23)cn1` [GSK2593074A]: the potency estimated from few doses in assay [15] is 1530 nM.

Consider `COc1cc(/C=N/Nc2ncnc3[nH]ncc23)ccc1O` [GW578748X], for which the potency estimated from few doses in assay [9] (setting [18]) was 592 nM. For `COc1cccc(-c2c[nH]c3c(N/N=C/c4ccncc4)ncnc23)c1` [GW814408X], the potency estimated from few doses in assay [4] (setting [18]) was 1900 nM. For `Cn1cc(-c2ccc3c(c2)CCN3C(=O)Cc2cccc(Cl)c2)c2c(N)ncnc21` [GSK2606590A], the potency estimated from few doses in [1] (compound concentrations: 100 nM and 1000 nM (sheet 'Samples'), CATDS: 0.41818384912394302) is 679 nM.

The values are drawn from paper PMC11062922 (Nature Chemical Biology, 2023).
